The nature of test [1]: ATG_GRE_CIS: Attagene CIS-FACTORIAL HepG2 Assay for human Glucocorticoid Response Elements (GRE) (AID 2282947). Conditions: HepG2 GRE cis-reporter, Attagene multiplex mRNA; actives raise or lower the signal. The method in brief:
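Transiently transfected HepG2 cells carrying GRE cis-reporter units (endogenous TF activity) dosed 24 h; reporter mRNA quantified by RT-PCR, 6-FAM labelling, HpaI digestion and capillary electrophoresis. Bidirectional fit versus DMSO baseline.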

Test [2] is described as follows: ATG_ISRE_CIS: Attagene CIS-FACTORIAL HepG2 Assay for human Interferon Regulatory Factor 1 (IRF1) binding to an Interferon-Stimulated Response Element (ISRE) (AID 2282948). Conditions: HepG2 ISRE cis-reporter (Attagene), mRNA transcription readout; actives raise or lower the signal. The method in brief: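 Transiently transfected HepG2 cells carrying cis-element reporter units, dosed 24 hours. Reporter mRNA quantified by RT-PCR, fluorescent primer extension, HpaI digestion and capillary electrophoresis. Bidirectional fitting relative to DMSO.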

A short description of test [3]: ATG_M_32_CIS: Attagene CIS-FACTORIAL HepG2 Assay for M32 Transcription Factor (Internal Marker) (AID 2282949).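 Also: background control marker of the multiplexed CIS panel rather than a real target.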 Particulars: HepG2 Attagene cis-factorial M32 reporter, mRNA; actives raise or lower the signal. In outline: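 Fluorescent capillary electrophoresis peaks of HpaI-digested, FAM-labelled RT-PCR reporter products give the signal. Source: transiently transfected human liver HepG2 cells, 24 h after chemical dosing; bidirectional fitting against DMSO.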

Test [4] in a line: ATG_M_06_CIS: Attagene CIS-FACTORIAL HepG2 Assay for M06 Transcription Factor (Internal Marker) (AID 2282950). Particulars: HepG2 Attagene CIS-FACTORIAL M06 internal marker reporter; actives raise or lower the signal. In outline: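 Internal background marker within multiplexed cis-reporter HepG2 system. Cells transiently transfected, dosed 24 h; reporter mRNA measured by RT-PCR, HpaI digestion and capillary electrophoresis. Bidirectional fit relative to DMSO.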

The target in test [5] is Hypoxia-inducible factor 1-alpha (Homo sapiens) (UniProt Q16665). The test can be described thus: ATG_HIF1a_CIS: Attagene CIS-FACTORIAL HepG2 Assay for human Hypoxia Inducible Factor 1 (HIF1A) (AID 2282951). Particulars: HepG2 Attagene cis-factorial HIF1a reporter transcription; actives raise or lower the signal. In outline:
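Cis-element reporter constructs were transiently transfected into HepG2 cells, which were treated for 24 h; reporter RNA was reverse-transcribed, amplified, labelled and resolved by capillary electrophoresis.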

Test [6] concerns the target Hepatocyte nuclear factor 6 (Homo sapiens) (UniProt Q9UBC0). Nature of the test: ATG_HNF6_CIS: Attagene CIS-FACTORIAL HepG2 Assay for human Hepatocyte Nuclear Factor 6 (HNF6) (AID 2282952). Particulars: HepG2 Attagene cis-factorial HNF6 reporter transcription; actives raise or lower the signal. The method in brief:
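Reporter mRNA induction or loss in HepG2 after 24 h exposure; transient cis-MRTU transfection; fragments quantified by capillary electrophoresis; bidirectional analysis, DMSO as negative control.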

The nature of test [7]: ATG_MRE_CIS: Attagene CIS-FACTORIAL HepG2 Assay for human Metal Responsive Element (MRE) (AID 2282954). Conditions: HepG2 MRE cis-reporter transcription, Attagene multiplex; actives raise or lower the signal. In outline:
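HepG2 cells transiently transfected with cis-element-driven reporter units; mRNA measured 24 h after dosing. Reporter transcripts quantified by RT-PCR, FAM labelling, HpaI digestion and capillary electrophoresis; bidirectional fit versus DMSO.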

A short description of test [8]: ATG_PBREM_CIS: Attagene CIS-FACTORIAL HepG2 Assay for human Phenobarbital-responsive Enhancer Module (PBREM) (AID 2282955). Particulars: HepG2 PBREM cis-reporter, Attagene multiplexed transcription; actives raise or lower the signal. The method in brief: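 Multiplexed cis-reporter readout in human hepatoma HepG2 cells; PBREM-regulated transcript quantified after 24 h exposure by fluorescent RT-PCR fragment analysis. Signal changes up or down fitted relative to DMSO.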

The target of test [9] is Paired box protein Pax-6 (Homo sapiens) (UniProt P26367). Nature of the test: ATG_Pax6_CIS: Attagene CIS-FACTORIAL HepG2 Assay for human Paired Box 6 (PAX6) (AID 2282956). Particulars: HepG2 CIS-FACTORIAL PAX6 reporter transcription, RNA readout; actives raise or lower the signal. In outline:
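HepG2 cells transiently transfected with cis-promoter-driven multiplexed reporter units sensing endogenous transcription factor activity; 24 h chemical exposure. Reporter mRNA quantified by RT-PCR, 6-FAM labelling, HpaI digestion and capillary electrophoresis; bidirectional fit versus DMSO baseline.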

Test [10] can be described thus: ATG_PXRE_CIS: Attagene CIS-FACTORIAL HepG2 Assay for human Pregnane X Receptor Element (PXRE) (AID 2282957). Conditions: HepG2 Attagene CIS-FACTORIAL PXRE reporter, mRNA; actives raise or lower the signal. The method in brief:
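Transiently transfected HepG2 cells were dosed and incubated for 24 h. RNA was then isolated, DNase-treated, reverse-transcribed and reporter sequences amplified. Labeled, HpaI-digested fragments were quantified by capillary electrophoresis against DMSO.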

The nature of test [11]: ATG_PPRE_CIS: Attagene CIS-FACTORIAL HepG2 Assay for human Peroxisome Proliferator-activated Response Element (PPRE) (AID 2282958). Particulars: HepG2 PPRE cis-element reporter, Attagene transcription factor profiling; actives raise or lower the signal. The method in brief: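 DMSO served as negative control and baseline for bidirectional curve fitting. Signal came from PPRE-regulated reporter mRNA in HepG2 cells, measured 24 h post-dosing by RT-PCR, 6-FAM primer extension and capillary electrophoresis.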

Test [12] is described as follows: ATG_RORE_CIS: Attagene CIS-FACTORIAL HepG2 Assay for human RAR-related Orphan Receptor Element (RORE) (AID 2282959). Conditions: HepG2 Attagene cis-factorial RORE reporter, mRNA; actives raise or lower the signal. The method in brief: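 Transfect HepG2 with MRTUs; treat 24 h; extract RNA; RT with oligo(dT); PCR with reporter-specific primers; 6-FAM primer extension; HpaI digest 2 h at 37 C; capillary electrophoresis. Fit vs DMSO, bidirectional.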

A short description of test [13]: ATG_Sox_CIS: Attagene CIS-FACTORIAL HepG2 Assay for human SRY-box transcription factor (SOX) (AID 2282960). Conditions: HepG2 Attagene cis-factorial SOX reporter, mRNA; actives raise or lower the signal. In outline: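 Fluorescence-labelled cDNA fragments from reporter transcripts, sized by CE, give the signal. Cells: HepG2, transiently transfected with cis-regulated reporter units. Exposure 24 h; DMSO negative control; bidirectional curve fitting.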

Test [14] addresses Transcription factor Sp1 (Homo sapiens) (UniProt P08047). Nature of the test: ATG_Sp1_CIS: Attagene CIS-FACTORIAL HepG2 Assay for human Specificity Protein 1 (Sp1) (AID 2282961). Particulars: HepG2 Sp1 cis-reporter transcription, actives raise or lower the signal. In outline: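 Chemicals are dosed onto HepG2 cells transfected with multiple cis-promoter reporter constructs, and after 24 h reporter RNA is reverse-transcribed, PCR-amplified and resolved by capillary electrophoresis for fluorescence quantitation; activity is scored up or down against DMSO.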

Test [15] is described as follows: ATG_SREBP_CIS: Attagene CIS-FACTORIAL HepG2 Assay for human Sterol Regulatory Element Binding (SREBP) (AID 2282962). Conditions: HepG2 Attagene cis-factorial SREBP reporter, mRNA; actives raise or lower the signal. In outline: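 HepG2 cells transiently transfected with multiplexed cis-promoter reporter units sensing endogenous transcription factors; reporter mRNA measured 24 h after dosing by RT-PCR, 6-FAM labeling, HpaI digestion and capillary electrophoresis. Bidirectional fit versus DMSO.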

The target of test [16] is Signal transducer and activator of transcription 3 (Homo sapiens) (UniProt P40763). Nature of the test: ATG_STAT3_CIS: Attagene CIS-FACTORIAL HepG2 Assay for human Signal Transducer and Activator of Transcription 3 (STAT3) (AID 2282963). Particulars: HepG2, Attagene cis-factorial STAT3 reporter transcription; actives raise or lower the signal. The method in brief:
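HepG2 cells transiently transfected with multiple cis-element-driven reporter units report endogenous transcription factor activity. After 24 h compound exposure, reporter mRNA is measured by RT-PCR, 6-FAM labelling, HpaI digestion and capillary electrophoresis. Fitted bidirectionally versus DMSO.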

Test [17] can be described thus: ATG_TA_CIS: Attagene CIS-FACTORIAL HepG2 Assay for human TA Basal Promoter (AID 2282964). Conditions: HepG2 Attagene CIS-factorial TA basal promoter reporter; actives raise or lower the signal. In outline: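 HepG2 cells transiently transfected with multiple reporter units under cis promoter elements, reporting endogenous transcription factor activity; this endpoint tracks the TA basal promoter as background control. Reporter mRNA after 24 h dosing measured by RT-PCR/capillary electrophoresis; bidirectional fits versus DMSO.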

The nature of test [18]: ATG_TCF_b_cat_CIS: Attagene CIS-FACTORIAL HepG2 Assay for human T-Cell-Factor with beta-catenin (TCF/b-cat) (AID 2282965). Conditions: HepG2 TCF/beta-catenin cis-reporter transcription, actives raise or lower the signal. The method in brief:
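HepG2 cells transiently transfected with cis-promoter-driven multiplexed reporter units; reporter mRNA measured 24 h after dosing by RT-PCR, FAM labelling, HpaI digestion and capillary electrophoresis. Bidirectional fitting relative to DMSO baseline.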

Test [19] in a line: ATG_TAL_CIS: Attagene CIS-FACTORIAL HepG2 Assay for human TAL Basal Promoter (AID 2282966).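 Also: background control endpoint measuring basal TAL promoter reporter mRNA not a specific factor.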 Conditions: HepG2 Attagene cis-factorial TAL promoter reporter; actives raise or lower the signal. In outline: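 Readout: reporter mRNA, fluorescence by CE. System: HepG2, transient multi-reporter transfection, endogenous TF activity. Exposure: 24 h. Analysis: bidirectional, DMSO-normalized; background control.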

The source made the active and inactive calls. The calls were made as follows: active = hit-call score of the fitted dose curve at least 0.9, where 1 is the maximum; inactive = score below 0.9.

Sequence of Transcription factor Sp1 (Homo sapiens) (P08047 whole entry, looked up): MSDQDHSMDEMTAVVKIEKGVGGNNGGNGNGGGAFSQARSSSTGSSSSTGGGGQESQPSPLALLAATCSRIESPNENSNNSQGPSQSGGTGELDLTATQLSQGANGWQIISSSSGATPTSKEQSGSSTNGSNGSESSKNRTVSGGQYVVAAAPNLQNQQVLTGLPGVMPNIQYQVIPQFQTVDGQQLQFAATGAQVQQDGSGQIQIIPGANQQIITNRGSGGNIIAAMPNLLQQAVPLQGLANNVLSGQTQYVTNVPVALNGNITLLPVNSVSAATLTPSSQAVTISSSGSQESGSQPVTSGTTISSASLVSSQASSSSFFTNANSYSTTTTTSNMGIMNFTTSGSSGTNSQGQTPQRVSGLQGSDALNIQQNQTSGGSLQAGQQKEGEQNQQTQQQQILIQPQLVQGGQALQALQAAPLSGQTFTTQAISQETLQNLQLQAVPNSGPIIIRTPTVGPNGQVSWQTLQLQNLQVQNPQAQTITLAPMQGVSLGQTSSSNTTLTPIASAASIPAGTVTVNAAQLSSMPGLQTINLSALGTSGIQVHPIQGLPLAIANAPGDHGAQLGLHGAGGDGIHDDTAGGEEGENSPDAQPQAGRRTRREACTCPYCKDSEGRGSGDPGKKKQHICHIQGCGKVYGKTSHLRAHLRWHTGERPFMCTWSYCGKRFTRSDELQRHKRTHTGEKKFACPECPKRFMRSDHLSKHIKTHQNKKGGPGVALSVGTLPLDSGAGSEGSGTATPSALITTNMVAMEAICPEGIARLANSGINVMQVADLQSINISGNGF
Sequence of Hepatocyte nuclear factor 6 (Homo sapiens) (Q9UBC0 whole entry, looked up, the tested form may be a part): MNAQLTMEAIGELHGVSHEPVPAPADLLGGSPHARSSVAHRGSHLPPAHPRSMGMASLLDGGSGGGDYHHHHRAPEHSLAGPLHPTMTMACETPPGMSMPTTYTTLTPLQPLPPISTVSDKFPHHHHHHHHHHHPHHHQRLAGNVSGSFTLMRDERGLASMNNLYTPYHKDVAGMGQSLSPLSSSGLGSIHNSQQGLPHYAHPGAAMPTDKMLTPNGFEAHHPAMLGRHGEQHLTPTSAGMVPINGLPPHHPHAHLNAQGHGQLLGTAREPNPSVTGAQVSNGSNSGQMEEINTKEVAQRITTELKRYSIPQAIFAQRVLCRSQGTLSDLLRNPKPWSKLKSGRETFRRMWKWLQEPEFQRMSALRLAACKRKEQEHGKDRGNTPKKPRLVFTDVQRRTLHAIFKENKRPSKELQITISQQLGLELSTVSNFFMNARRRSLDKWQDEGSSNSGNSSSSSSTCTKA
Sequence of Hypoxia-inducible factor 1-alpha (Homo sapiens) (Q16665 whole entry, looked up): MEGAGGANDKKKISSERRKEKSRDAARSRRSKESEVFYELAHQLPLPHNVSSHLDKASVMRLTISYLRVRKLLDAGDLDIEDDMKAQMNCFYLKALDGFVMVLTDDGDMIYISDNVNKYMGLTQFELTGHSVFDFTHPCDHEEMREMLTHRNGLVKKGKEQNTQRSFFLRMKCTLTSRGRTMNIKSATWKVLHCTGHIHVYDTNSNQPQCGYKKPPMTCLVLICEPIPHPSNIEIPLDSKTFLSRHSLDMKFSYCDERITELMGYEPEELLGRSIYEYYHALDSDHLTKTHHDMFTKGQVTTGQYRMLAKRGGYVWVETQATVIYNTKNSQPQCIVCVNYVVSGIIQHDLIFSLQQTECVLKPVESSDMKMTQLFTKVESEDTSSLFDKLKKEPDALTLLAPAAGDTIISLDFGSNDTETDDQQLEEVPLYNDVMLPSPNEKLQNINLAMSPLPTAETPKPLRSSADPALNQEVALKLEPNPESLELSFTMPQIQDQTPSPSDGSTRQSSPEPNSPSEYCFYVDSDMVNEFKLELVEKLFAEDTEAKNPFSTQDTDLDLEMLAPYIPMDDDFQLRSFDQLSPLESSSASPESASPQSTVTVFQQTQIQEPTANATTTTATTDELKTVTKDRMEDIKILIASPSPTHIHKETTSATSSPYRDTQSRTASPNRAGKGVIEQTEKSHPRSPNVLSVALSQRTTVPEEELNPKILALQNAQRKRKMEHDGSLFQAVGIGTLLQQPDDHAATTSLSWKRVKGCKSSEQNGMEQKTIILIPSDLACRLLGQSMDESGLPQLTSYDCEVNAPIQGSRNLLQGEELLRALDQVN
Sequence of Signal transducer and activator of transcription 3 (Homo sapiens) (P40763 whole entry, looked up): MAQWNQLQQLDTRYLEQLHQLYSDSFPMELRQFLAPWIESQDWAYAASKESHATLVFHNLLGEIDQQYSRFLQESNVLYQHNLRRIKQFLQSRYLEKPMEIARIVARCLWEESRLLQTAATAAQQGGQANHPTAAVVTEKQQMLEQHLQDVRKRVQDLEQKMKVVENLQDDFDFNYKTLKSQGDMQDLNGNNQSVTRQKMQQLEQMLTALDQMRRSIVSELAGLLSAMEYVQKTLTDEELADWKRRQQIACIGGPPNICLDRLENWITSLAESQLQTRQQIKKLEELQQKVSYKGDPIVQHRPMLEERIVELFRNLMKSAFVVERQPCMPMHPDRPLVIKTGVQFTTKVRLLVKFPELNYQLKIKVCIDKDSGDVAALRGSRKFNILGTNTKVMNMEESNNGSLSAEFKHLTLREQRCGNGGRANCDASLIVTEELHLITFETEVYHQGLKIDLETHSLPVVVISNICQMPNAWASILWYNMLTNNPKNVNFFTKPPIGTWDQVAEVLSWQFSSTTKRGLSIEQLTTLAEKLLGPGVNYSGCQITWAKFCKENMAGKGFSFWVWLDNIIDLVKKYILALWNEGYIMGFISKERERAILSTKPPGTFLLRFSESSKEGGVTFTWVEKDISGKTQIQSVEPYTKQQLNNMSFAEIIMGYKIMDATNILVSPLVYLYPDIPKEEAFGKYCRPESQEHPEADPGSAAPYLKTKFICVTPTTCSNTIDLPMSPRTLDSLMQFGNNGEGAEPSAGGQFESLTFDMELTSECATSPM
Sequence of Paired box protein Pax-6 (Homo sapiens) (P26367 whole entry, looked up): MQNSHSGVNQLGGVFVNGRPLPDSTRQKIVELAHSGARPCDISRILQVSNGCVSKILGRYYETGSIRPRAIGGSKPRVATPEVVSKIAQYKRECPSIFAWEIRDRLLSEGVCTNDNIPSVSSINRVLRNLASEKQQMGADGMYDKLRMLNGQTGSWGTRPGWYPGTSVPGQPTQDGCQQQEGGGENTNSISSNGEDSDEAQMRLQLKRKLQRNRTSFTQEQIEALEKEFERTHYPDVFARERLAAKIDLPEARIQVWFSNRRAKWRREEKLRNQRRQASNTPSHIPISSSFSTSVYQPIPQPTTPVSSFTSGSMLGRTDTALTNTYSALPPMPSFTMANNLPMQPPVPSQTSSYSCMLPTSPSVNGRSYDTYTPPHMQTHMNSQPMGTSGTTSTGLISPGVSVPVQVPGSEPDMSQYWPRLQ

Take `COS(C)(=O)=O`: the molecule was called inactive in test [1], in [2], in test [3], in test [4], in test [5] and in test [6]. For the same molecule, the call in test [7], in [8], in test [9], in test [10], in [11] and in [12] was inactive. Moreover, the outcome in [13], in test [14], in test [15], in test [16], in test [17] and in [18] was inactive. In addition, the result in test [19] was inactive.
As usually defined, the AC50 is the concentration giving half of the maximal activity seen. Consider `OC[C@H]1O[C@@H]2O[C@H]3[C@H](O)[C@@H](O)[C@@H](O[C@H]4[C@H](O)[C@@H](O)[C@@H](O[C@H]5[C@H](O)[C@@H](O)[C@@H](O[C@H]6[C@H](O)[C@@H](O)[C@@H](O[C@H]7[C@H](O)[C@@H](O)[C@@H](O[C@H]1[C@H](O)[C@H]2O)O[C@@H]7CO)O[C@@H]6CO)O[C@@H]5CO)O[C@@H]4CO)O[C@@H]3CO`, for which the molecule was classed as inactive in [1], in test [2], in [3], in test [4], in test [5] and in [6]. Moreover, the molecule was called inactive in test [7], in test [8], in [9], in test [12], in [13] and in [14]. The outcome in test [15], in test [16], in test [17], in test [18] and in [19] was inactive. The AC50 in [10] was 18.4 µM (active).
`C=CCc1cc(S(=O)(=O)c2ccc(O)c(CC=C)c2)ccc1O`: the outcome in [1], in [2], in [3], in [4], in test [5] and in test [6] was inactive. Also, the outcome in test [8], in test [13], in test [14], in test [16] and in [19] was inactive. In addition, the concentration at half-maximal activity (AC50) in [7] is 47 µM (active); in [9], 33.4 µM (active); in test [10], 2.77 µM (active); in test [11] it was 8.96 µM (active); in test [12] it was 17.4 µM (active); in [15], 9.26 µM (active). Further, in [18], the AC50 was 43.7 µM (active).
